Screening data as filed in PubChem BioAssay.
LMP1 NFkB inh: Epstein-Barr LMP1 NF-kappaB reporter inhibition; LMP1-induced NF-kappaB luciferase reporter cells, luminescence; inhibition, % at 12.5 µM; 350,000 compounds, 0.69% hits; in the data active = inhibition above about 41%;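 also: 0% = neutral control wells and 100% = reference inhibitor control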
TROY signal inh: blocks TROY-dependent signaling in reporter cells | 360,000 compounds, 0.98% hits | AID 1347056 | Q293 LMP1-TROYcd NF-kB luciferase reporter, 4 h | inhibition, % at 10 µM;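 active = compounds whose plate-normalised and pattern-corrected inhibition of the luciferase reporter signal at the single screening dose is 50% or more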
TWEAK Fn14 block: TWEAK-Fn14 signaling inhibition | TWEAK-stimulated Fn14 reporter cells, luciferase luminescence, 8 h | inhibition, % at 10 µM | 360,000 compounds, 2% hits | AID 1159606; in the data active = inhibition above about 50%
EWS-Fli block: inhibitors of EWS/Fli oncoprotein transcriptional activity. A673 NR0B1-luciferase reporter, viability-normalised. inhibition, % at 12.6 µM. 350,000 compounds, 0.67% hits. AID 651661;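 active = mean inhibition of at least 50% after viability correction, with every replicate also passing that limit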;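 also: firefly luciferase signal divided by Alamar Blue viability fluorescence both relative to DMSO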
LGR2 antag: Drosophila LGR2 receptor signaling inhibition | HEK293 LGR2, CRE-luciferase, bursicon-stimulated, 4 h | 380,000 compounds, 0.35% hits | inhibition, % at 9.99 µM;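 active = drop in luminescence signal, shown as inhibition above about 50% in the replicate tests, limit read from the data, passing the limit was not always enough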;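 also: agonist challenge used bursicon conditioned medium at about half maximal strength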
* hit, by the source's call; ? = inconclusive; · = not tested or not shown. In the library only some 2.6% were active in any assay of this set; here they are far more common.

SMILES	LMP1 NFkB inh	TROY signal inh	TWEAK Fn14 block	EWS-Fli block	LGR2 antag
COc1ccc(-c2sc(Nc3ccccc3)n[n+]2C)c(C)c1C	6.1	-19.1	-22.8	3.8	-6.0
O=C(Nc1ccccc1)C1COc2ccccc2O1 (configuration not stated)	-2.0	-15.7	80.5*	-27.0	-8.8
CN1C[C@H]2[C@@H](c3ccccc31)[C@@H](CO)N2C(=O)C1CCCC1	·	·	·	-2.5	-4.8
COc1ccccc1CNC(=O)C[C@@H]1C[C@@H]2c3cc(NS(=O)(=O)c4ccc(F)cc4)ccc3O[C@@H]2[C@H](CO)O1	·	·	·	1.4	29.1
COc1cc2c(oc(=O)c3cc(C)cc(OC)c32)c2c(C3OC(C)C(O)C(C)(O)C3O)ccc(O)c12 (configuration not stated)	77.6*	10.6	-2.9	37.1	17.3
S=C(NCc1cccs1)Nc1ccccc1	-1.6	-6.8	-9.9	11.5	13.1
O=C(Nc1ccccn1)c1ccc(-c2ccccc2)cc1	47.0*	54.4*	89.3*	72.7*	70.3*
Cc1ccc(C)c(/C=N/n2cc(-c3ccccc3)[nH]c2=S)c1	8.6	53.0*	14.4	32.3	-32.3
COC(=O)C[C@@H]1CC[C@H]2[C@H](COc3ccc(NC(=O)Nc4cccc(C#N)c4)cc3C(=O)N2C)O1	·	·	·	33.6	11.3
COc1ccc(NC(=O)C2=Cc3cccc(OC)c3OC2)cc1	-23.1	-41.0	-16.4	-111.0	-34.6
C[C@H]1CN([C@@H](C)CO)C(=O)c2cc(NC(=O)Cc3ccccc3)ccc2O[C@@H]1CN(C)C(=O)Nc1ccccc1	·	·	·	0.1	-0.2
Cc1ccc(C2(C)NC(=O)N(CC(=O)NCCC3=CCCCC3)C2=O)cc1 (configuration not stated)	-21.7	9.8	-7.4	·	·
COc1ccc(NC(=O)CN2C(=O)c3ccccc3S2(=O)=O)cc1OC	3.2	10.9	-8.3	-3.6	4.5
CCCC(=O)Nc1ccc2c(c1)C(=O)N(C)[C@@H]1CC[C@@H](CC(=O)NCCc3ccccc3)O[C@@H]1CO2	·	·	·	-5.6	-18.1
COc1ccc(C(=O)Nc2nnc(SCC(=O)Nc3ccc(NC(C)=O)cc3)s2)c(OC)c1	-20.5	25.1	10.8	-82.5	11.5
CCN1CCN(CCNC(=O)c2ccc(/C=C3/Sc4ccccc4N(Cc4cccc(Cl)c4)C3=O)cc2)CC1	-11.5	83.3*	-38.3	46.4	52.3*
CC(C)c1onc(C(=O)N2CCN(C(c3ccccc3)c3ccccc3)CC2)c1[N+](=O)[O-]	-6.4	-8.5	-30.4	64.3*	5.3
CC(=O)c1ccc(NC(=S)Nc2cccc3cnccc23)cc1	-4.3	33.7	59.5*	-27.7	12.5
CN(C(=O)COC(=O)c1cc(-c2ccc(Cl)s2)nc2ccccc12)C1CCS(=O)(=O)C1 (configuration not stated)	4.6	-17.8	0.5	-17.2	-13.0
COc1ccc(S(=O)(=O)N2c3ccccc3OCC2C(C)(C)C)cc1 (configuration not stated)	-5.8	4.1	-5.7	58.2*	17.9
O=[N+]([O-])c1ccc(O)c(N=Cc2sc3ccccc3c2O)c1	-20.2	75.8*	75.9*	-8.2	-0.5
COC(=O)[C@H]1[C@@H](O)[C@@]2(O)c3c(OC)cc(OC)cc3O[C@@]2(c2ccc(OC)cc2)[C@@H]1c1ccc(F)cc1	·	·	·	39.3	86.4*
CC1OC2CC(=O)OC2C2=C1C(=O)c1c(O)cccc1C2=O (configuration not stated)	·	57.2*	106.9*	49.9	100.0*
Cc1ccc2nc3sc(C(=O)N4CCOCC4)c(N)c3cc2c1	63.6*	11.9	9.6	·	·
Fc1ccc(-c2nc3c4ccccc4ccn3c2Cc2ccccc2C(F)(F)F)cc1	·	58.8*	-2.1	·	·
SMILES	LMP1 NFkB inh	TROY signal inh	TWEAK Fn14 block	EWS-Fli block	LGR2 antag
OCC1OC(n2cnc3c(NCCc4ccccc4)ncnc32)C(O)C1O (configuration not stated)	7.0	-0.2	-42.6	-24.5	-38.5
CCOC(=O)c1ccc(-c2c(-c3ccccc3OC)sc3ccc(OC)cc23)cc1F	8.2	53.2*	-8.9	-3.2	·
Cc1ccc(-n2ncc3c(NNC(=O)c4ccco4)ncnc32)cc1Cl	2.9	19.2	50.3*	-8.5	1.1
CC1CC(C)(C)Nc2ccc(OC(=O)c3ccco3)cc21 (configuration not stated)	25.2	49.2	89.1*	·	·
COC(=O)c1ccccc1NC(=O)c1ccc(COc2cc(C)cc(C)c2)o1	-0.3	1.3	-6.4	·	-10.1
COc1ccc(/C(O)=C2/C(=O)C(=O)N(Cc3ccco3)C2c2cccs2)cc1 (configuration not stated)	-0.7	-37.3	-10.0	·	·
O=c1cc2c(=O)oc3cc(O)c(O)oc3c2c(O)c1O	9.4	7.2	83.0*	-6.7	-2.7
Nc1ccc(-c2nc3cc(N)ccc3o2)cc1	7.2	-27.9	25.2	-27.7	-21.8
Cc1cc2c(=Cc3ccc(N(C)C)cc3)c3ccccc3n2[n+]1C	23.5	40.5	66.8*	31.9	49.6
CC(C)(C)OC(=O)NCc1ccc(CNC(=O)c2[nH]cnc2C(=O)Nc2ccccc2F)cc1	3.7	40.0	54.4*	34.1	?
Cc1cccc(C(=O)n2c(=S)nc3cc(C)ccn32)c1	32.9	70.9*	85.4*	25.8	79.8*
CCOc1ccc2nc(NC(=O)c3ccccn3)sc2c1	57.4*	66.6*	-5.5	70.4*	88.8*
O=[N+]([O-])c1ccc(-c2c(O)c3ccccc3c3nc4ccccc4nc23)cc1	8.9	54.0*	22.2	3.9	0.5
C[C@H]1CN([C@@H](C)CO)S(=O)(=O)c2ccc(C#CC(C)(C)O)cc2O[C@H]1CN(C)Cc1ccc(-c2ccccc2)cc1	·	·	·	-5.9	-8.6
Cc1noc(C)c1NC(=O)Nc1ccc2c(c1)C(=O)N([C@H](C)CO)C[C@@H](C)[C@@H](CN(C)Cc1ccccc1)OCCCC[C@H](C)O2	·	·	·	-1.5	12.5
CCCC(=O)Nc1ccc2c(c1)OC[C@@H](C)N(CCc1ccccc1)C[C@H](C)[C@@H](OC)CN(C)C2=O	·	·	·	0.9	-4.4
Cc1ccc(C)c(C(=O)CN2C(=O)c3ccccc3C2=O)c1	-4.6	-28.9	-18.5	-5.3	7.9
COc1cccc(-c2ccc3ncnc(NCc4cccnc4)c3c2)c1	18.6	45.4	73.8*	10.5	12.2
COc1cc(COCC(O)CN2C(C)CCCC2C)cc(OC)c1OC (configuration not stated)	87.8*	-8.1	-5.8	9.9	4.2
CC(=O)NC(c1ccc(Cl)cc1Cl)c1ccc2cccnc2c1O (configuration not stated)	68.6*	28.5	9.1	46.6	43.5
CCC(=O)N1CC2(C1)CN(Cc1ccccn1)[C@H](CO)c1[nH]c3cc(OC)ccc3c12	·	·	·	3.5	-12.6
CCCCCN=C(N)N/N=C/c1c[nH]c2ccc(OC)cc12	-2.2	11.9	-14.8	57.3*	·
CSc1ccc(/C=N/NC(=O)c2ccc(C)c(C)c2)cc1	-20.1	-63.9	-7.1	·	-34.1
O=C(Nc1ccc(Cl)cc1)/C(=C/c1cccc(O)c1)c1nc2ccccc2s1	-3.4	82.7*	104.4*	29.8	86.3*
C=C1C(=O)O[C@H]2[C@H]1[C@H](OC(=O)/C(C)=C\C)C[C@]1(CO1)[C@@H]1[C@H](OC(C)=O)C=C(C)[C@]21O	-6.6	10.5	15.9	-3.1	5.8
O=C(Nc1nc(-c2cccs2)c(C(=O)C(F)(F)F)s1)c1ccccc1	-3.0	59.5*	55.9*	11.4	6.3
